Consider four molecules from PubChem BioAssay (EPA / NIEHS).

A short description of assay [1]: ATG_E_Box_CIS: Attagene CIS-FACTORIAL HepG2 Assay for human Enhancer Box (E-box) (AID 2282936). As to conditions: HepG2 E-box cis-reporter transcription, actives raise or lower the signal. The essentials: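 E-box-driven reporter transcripts measured in transiently transfected HepG2 after 24 h exposure: RNA reverse-transcribed, PCR-amplified, fluorescently labelled, digested and resolved by capillary electrophoresis. Gain or loss relative to DMSO.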

Assay [2] is described as follows: ATG_M_61_CIS: Attagene CIS-FACTORIAL HepG2 Assay for M61 Transcription Factor (Internal Marker) (AID 2282937). As to conditions: HepG2 Attagene CIS-FACTORIAL M61 internal marker reporter; actives raise or lower the signal. The essentials: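 Human liver HepG2, transient MRTU transfection (cis promoter elements), 24 h compound. Total RNA → oligo(dT) RT → PCR → FAM label → HpaI → CE. Internal background marker; bidirectional fitting, DMSO = baseline.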

Assay [3] in a line: ATG_EGR_CIS: Attagene CIS-FACTORIAL HepG2 Assay for human Early Growth Response 1 (EGR1) (AID 2282938). As to conditions: HepG2 Attagene CIS-FACTORIAL EGR reporter mRNA; actives raise or lower the signal. The essentials: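 Transient transfection of human HepG2 with multiple cis-regulated reporter units, chemical exposure 24 h, total RNA isolated. Reverse transcription, PCR, fluorescent labelling and capillary electrophoresis quantify reporter transcripts; activity fitted bidirectionally against DMSO.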

Assay [4] in a line: ATG_M_19_CIS: Attagene CIS-FACTORIAL HepG2 Assay for M19 Transcription Factor (Internal Marker) (AID 2282939). As to conditions: HepG2 Attagene CIS-FACTORIAL M19 internal marker reporter; actives raise or lower the signal. The essentials:
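HepG2 cells transiently transfected with cis-regulated multiplexed reporter units, dosed 24 h. Reporter mRNA quantified by RT-PCR and capillary electrophoresis; internal background marker fitted bidirectionally versus DMSO.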

Assay [5] in a line: ATG_ERE_CIS: Attagene CIS-FACTORIAL HepG2 Assay for Estrogen Response Element (ERE) (AID 2282940). As to conditions: HepG2 ERE cis-reporter, Attagene RNA transcript; actives raise or lower the signal. The essentials:
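HepG2 cells transiently transfected with multiplexed cis-element reporter units, measuring endogenous transcription factor activity; ERE reporter mRNA quantified after 24 h exposure by RT-PCR, fluorescent labelling, HpaI digestion and capillary electrophoresis. Bidirectional change versus DMSO.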

Assay [6] in a line: ATG_Ets_CIS: Attagene CIS-FACTORIAL HepG2 Assay for human Erythroblast Transformation Specific (ETS) (AID 2282941). As to conditions: HepG2 ETS cis-reporter transcription, actives raise or lower the signal. In short, it runs like this:
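Multiplexed reporter transcript profiling: HepG2, 24 h treatment, total RNA to cDNA, PCR, 6-FAM labelling, HpaI cut, capillary electrophoresis. Gain- or loss-of-signal fitted against DMSO.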

Assay [7] concerns the target Hepatocyte nuclear factor 3-beta (Homo sapiens) (UniProt Q9Y261). The experiment in a line: ATG_FoxA2_CIS: Attagene CIS-FACTORIAL HepG2 Assay for human Forkhead box A2 (FOXA2) (AID 2282942). As to conditions: HepG2 cis-reporter transcription factor activity, 24 h; actives raise or lower the signal. The essentials:
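Transient MRTU transfection of HepG2 liver cells; 24 h treatment; total RNA → oligo(dT) RT → PCR → FAM primer extension → HpaI cut → CE. Bidirectional fit vs DMSO.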

Assay [8] is described as follows: ATG_FoxO_CIS: Attagene CIS-FACTORIAL HepG2 Assay for human Forkhead box O (FoxO) (AID 2282943). As to conditions: HepG2 Attagene cis-reporter, FoxO element, mRNA; actives raise or lower the signal. The essentials: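 Human hepatoma HepG2 cells carry transiently introduced reporter transcription units controlled by cis promoter elements. Chemical treatment lasted 24 h, and mRNA signal was compared with DMSO.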

A short description of assay [9]: ATG_GATA_CIS: Attagene CIS-FACTORIAL HepG2 Assay for human GATA Binding Protein (AID 2282944). As to conditions: HepG2 GATA cis-element reporter, Attagene multiplex mRNA; actives raise or lower the signal. In short, it runs like this:
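HepG2 cells transiently transfected with multiplexed cis-element reporter units measure endogenous GATA activity; after 24 h compound exposure, reporter mRNA quantified by RT-PCR and capillary electrophoresis. Changes fitted in both directions vs DMSO.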

Assay [10] can be described thus: ATG_GLI_CIS: Attagene CIS-FACTORIAL HepG2 Assay for human Zinc Finger Protein GLI1 (AID 2282945). As to conditions: HepG2, Attagene cis-factorial reporter mRNA, GLI element; actives raise or lower the signal. The essentials: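 Bidirectional curve fits relative to DMSO, using reporter mRNA levels from RT-PCR plus capillary electrophoresis. Cells were HepG2 transiently carrying cis-regulated reporter constructs, harvested 24 h after dosing.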

The target in assay [11] is Bile acid receptor (Homo sapiens) (UniProt Q96RI1). The experiment in a line: ATG_IR1_CIS: Attagene CIS-FACTORIAL HepG2 Assay for human Nuclear Receptor Subfamily 1 Group H Member 4 (NR1H4), IR1 submotif (AID 2282946). As to conditions: IR1 reporter transcription, actives raise or lower the signal. The essentials: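 HepG2 cells transiently transfected with multiplexed cis-element reporter units read endogenous transcription factor activity. After 24 h compound exposure, reporter mRNA was quantified by RT-PCR, fluorescent labelling, HpaI digestion and capillary electrophoresis; bidirectional fitting versus DMSO baseline.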

Assay [12] can be described thus: ATG_GRE_CIS: Attagene CIS-FACTORIAL HepG2 Assay for human Glucocorticoid Response Elements (GRE) (AID 2282947). As to conditions: HepG2 GRE cis-reporter, Attagene multiplex mRNA; actives raise or lower the signal. The essentials:
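Reporter transcripts read by RT-PCR with capillary electrophoresis fluorescence after a 24 h chemical exposure of HepG2 cells transiently transfected with multiple cis-element reporter units. Gain or loss fitted against DMSO.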

A short description of assay [13]: ATG_ISRE_CIS: Attagene CIS-FACTORIAL HepG2 Assay for human Interferon Regulatory Factor 1 (IRF1) binding to an Interferon-Stimulated Response Element (ISRE) (AID 2282948). As to conditions: HepG2 ISRE cis-reporter (Attagene), mRNA transcription readout; actives raise or lower the signal. In short, it runs like this:
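Signal reflects induction or loss of ISRE-linked reporter mRNA in transiently transfected HepG2 cells after a 24 h treatment, detected by fluorescent RT-PCR fragments on capillary electrophoresis and normalised to DMSO.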

The nature of assay [14]: ATG_M_06_CIS: Attagene CIS-FACTORIAL HepG2 Assay for M06 Transcription Factor (Internal Marker) (AID 2282950). As to conditions: HepG2 Attagene CIS-FACTORIAL M06 internal marker reporter; actives raise or lower the signal. In short, it runs like this:
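Internal background marker within multiplexed cis-reporter HepG2 system. Cells transiently transfected, dosed 24 h; reporter mRNA measured by RT-PCR, HpaI digestion and capillary electrophoresis. Bidirectional fit relative to DMSO.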

In assay [15] the target is Hepatocyte nuclear factor 6 (Homo sapiens) (UniProt Q9UBC0). The assay can be described thus: ATG_HNF6_CIS: Attagene CIS-FACTORIAL HepG2 Assay for human Hepatocyte Nuclear Factor 6 (HNF6) (AID 2282952). As to conditions: HepG2 Attagene cis-factorial HNF6 reporter transcription; actives raise or lower the signal. The essentials:
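Endogenous factor activity read in transiently transfected HepG2 via promoter-regulated reporter transcripts. RNA harvested 24 h post-dosing, reverse-transcribed, PCR-amplified, FAM-labelled, HpaI-digested and resolved by capillary electrophoresis; fitted in both directions against DMSO.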

Assay [16] deals with Heat shock factor protein 1 (Homo sapiens) (UniProt Q00613). The experiment in a line: ATG_HSE_CIS: Attagene CIS-FACTORIAL HepG2 Assay for human Heat Shock Transcription Factor 1 (HSE) (AID 2282953). As to conditions: HepG2 HSE cis-reporter, Attagene RNA transcription; actives raise or lower the signal. The essentials: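 HepG2 cells transfected with cis-promoter reporter units sensing endogenous transcription factor activity; reporter mRNA quantified 24 h post-dose by RT-PCR and capillary electrophoresis of 6-FAM-labelled products. Bidirectional fitting against DMSO.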

Assay [17] is described as follows: ATG_MRE_CIS: Attagene CIS-FACTORIAL HepG2 Assay for human Metal Responsive Element (MRE) (AID 2282954). As to conditions: HepG2 MRE cis-reporter transcription, Attagene multiplex; actives raise or lower the signal. The essentials:
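Endogenous MRE-dependent transcription read as reporter mRNA in transiently transfected human HepG2 cells at 24 h. RNA reverse-transcribed, PCR-amplified, labelled and resolved by capillary electrophoresis; gain or loss relative to DMSO.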

The nature of assay [18]: ATG_PBREM_CIS: Attagene CIS-FACTORIAL HepG2 Assay for human Phenobarbital-responsive Enhancer Module (PBREM) (AID 2282955). As to conditions: HepG2 PBREM cis-reporter, Attagene multiplexed transcription; actives raise or lower the signal. The essentials: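 Endogenous transcription factors in human liver HepG2 cells drive a PBREM cis-element reporter, whose transcript level after 24 h treatment is quantified by RT-PCR with capillary electrophoresis; activity fitted in both directions against DMSO.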

Assay [19] is described as follows: ATG_M_32_CIS: Attagene CIS-FACTORIAL HepG2 Assay for M32 Transcription Factor (Internal Marker) (AID 2282949).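 Note: background control marker of the multiplexed CIS panel rather than a real target.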 As to conditions: HepG2 Attagene cis-factorial M32 reporter, mRNA; actives raise or lower the signal. In short, it runs like this:
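HepG2 human liver cells transiently transfected with cis-promoter-driven multiple reporter transcription units, dosed 24 h. Reporter mRNA quantified by RT-PCR, FAM-labelled primer extension, HpaI digest and capillary electrophoresis; bidirectional fit versus DMSO baseline.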

Assay [20] addresses Hypoxia-inducible factor 1-alpha (Homo sapiens) (UniProt Q16665). The assay can be described thus: ATG_HIF1a_CIS: Attagene CIS-FACTORIAL HepG2 Assay for human Hypoxia Inducible Factor 1 (HIF1A) (AID 2282951). As to conditions: HepG2 Attagene cis-factorial HIF1a reporter transcription; actives raise or lower the signal. In short, it runs like this: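 Transient MRTU transfection of human HepG2 liver cells, 24 h compound treatment, then total RNA isolation, oligo(dT) reverse transcription, PCR amplification, fluorescent labelling and capillary electrophoresis of reporter fragments. Gain or loss relative to DMSO.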

Molecules are shown by their SMILES. Activity calls are given as the source filed them. Rule for the calls: active = hit-call score of the fitted dose curve at least 0.9, where 1 is the maximum; inactive = score below 0.9.

Chain of Heat shock factor protein 1 (Homo sapiens) (Q00613 whole entry, looked up): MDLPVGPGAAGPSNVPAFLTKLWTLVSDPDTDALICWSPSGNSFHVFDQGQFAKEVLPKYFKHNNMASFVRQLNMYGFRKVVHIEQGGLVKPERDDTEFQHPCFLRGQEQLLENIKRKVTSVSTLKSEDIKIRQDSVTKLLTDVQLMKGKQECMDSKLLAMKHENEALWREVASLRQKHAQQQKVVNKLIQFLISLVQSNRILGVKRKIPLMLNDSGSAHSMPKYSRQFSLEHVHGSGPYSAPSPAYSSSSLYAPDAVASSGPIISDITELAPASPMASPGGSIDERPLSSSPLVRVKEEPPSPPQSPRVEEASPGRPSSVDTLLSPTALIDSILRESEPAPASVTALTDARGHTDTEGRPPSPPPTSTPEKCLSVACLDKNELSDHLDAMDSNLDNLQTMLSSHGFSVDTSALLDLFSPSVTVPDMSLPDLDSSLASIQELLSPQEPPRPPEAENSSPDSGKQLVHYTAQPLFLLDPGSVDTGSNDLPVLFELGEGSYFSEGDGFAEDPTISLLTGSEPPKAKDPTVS
Chain of Bile acid receptor (Homo sapiens) (Q96RI1 whole entry, looked up): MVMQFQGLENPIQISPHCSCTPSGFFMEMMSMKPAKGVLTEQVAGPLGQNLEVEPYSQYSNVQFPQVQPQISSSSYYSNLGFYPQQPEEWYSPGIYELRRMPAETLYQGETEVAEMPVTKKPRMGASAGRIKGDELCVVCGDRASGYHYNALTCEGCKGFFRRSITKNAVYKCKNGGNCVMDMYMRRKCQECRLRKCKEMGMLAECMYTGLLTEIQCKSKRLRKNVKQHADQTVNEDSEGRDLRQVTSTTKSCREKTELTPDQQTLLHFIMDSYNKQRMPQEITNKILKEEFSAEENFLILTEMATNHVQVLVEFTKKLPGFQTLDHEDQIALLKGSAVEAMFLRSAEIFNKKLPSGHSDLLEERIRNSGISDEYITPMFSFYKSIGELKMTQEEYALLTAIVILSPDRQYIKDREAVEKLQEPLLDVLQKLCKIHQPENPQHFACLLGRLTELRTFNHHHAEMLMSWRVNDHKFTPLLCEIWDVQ
Chain of Hepatocyte nuclear factor 6 (Homo sapiens) (Q9UBC0 whole entry, looked up): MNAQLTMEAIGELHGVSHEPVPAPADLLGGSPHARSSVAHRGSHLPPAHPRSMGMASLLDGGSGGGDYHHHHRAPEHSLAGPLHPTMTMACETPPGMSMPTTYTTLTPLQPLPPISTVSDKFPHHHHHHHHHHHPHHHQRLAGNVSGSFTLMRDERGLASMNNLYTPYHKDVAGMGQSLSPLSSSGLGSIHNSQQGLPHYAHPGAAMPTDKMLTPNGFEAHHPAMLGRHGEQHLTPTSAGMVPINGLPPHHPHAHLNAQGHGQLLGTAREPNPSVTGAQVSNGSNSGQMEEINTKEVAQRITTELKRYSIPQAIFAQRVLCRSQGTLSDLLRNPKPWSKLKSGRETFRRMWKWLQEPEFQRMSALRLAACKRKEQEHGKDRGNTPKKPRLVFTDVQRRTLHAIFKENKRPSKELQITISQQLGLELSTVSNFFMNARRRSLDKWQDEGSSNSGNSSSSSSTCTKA
Chain of Hepatocyte nuclear factor 3-beta (Homo sapiens) (Q9Y261 whole entry, looked up): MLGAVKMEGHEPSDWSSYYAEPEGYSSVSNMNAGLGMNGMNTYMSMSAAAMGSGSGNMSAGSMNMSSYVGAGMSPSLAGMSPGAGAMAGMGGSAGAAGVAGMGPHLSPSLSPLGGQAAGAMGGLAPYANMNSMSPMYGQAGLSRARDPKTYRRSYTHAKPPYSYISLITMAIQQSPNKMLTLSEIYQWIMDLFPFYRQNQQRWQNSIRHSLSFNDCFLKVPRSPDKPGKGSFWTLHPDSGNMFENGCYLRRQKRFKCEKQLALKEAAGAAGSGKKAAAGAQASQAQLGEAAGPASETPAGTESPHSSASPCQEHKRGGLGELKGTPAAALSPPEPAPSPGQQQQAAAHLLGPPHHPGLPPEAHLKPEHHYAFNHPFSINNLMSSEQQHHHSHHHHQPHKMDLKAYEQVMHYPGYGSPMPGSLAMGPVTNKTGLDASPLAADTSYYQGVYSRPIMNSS
Chain of Hypoxia-inducible factor 1-alpha (Homo sapiens) (Q16665 whole entry, looked up, the tested form may be a part): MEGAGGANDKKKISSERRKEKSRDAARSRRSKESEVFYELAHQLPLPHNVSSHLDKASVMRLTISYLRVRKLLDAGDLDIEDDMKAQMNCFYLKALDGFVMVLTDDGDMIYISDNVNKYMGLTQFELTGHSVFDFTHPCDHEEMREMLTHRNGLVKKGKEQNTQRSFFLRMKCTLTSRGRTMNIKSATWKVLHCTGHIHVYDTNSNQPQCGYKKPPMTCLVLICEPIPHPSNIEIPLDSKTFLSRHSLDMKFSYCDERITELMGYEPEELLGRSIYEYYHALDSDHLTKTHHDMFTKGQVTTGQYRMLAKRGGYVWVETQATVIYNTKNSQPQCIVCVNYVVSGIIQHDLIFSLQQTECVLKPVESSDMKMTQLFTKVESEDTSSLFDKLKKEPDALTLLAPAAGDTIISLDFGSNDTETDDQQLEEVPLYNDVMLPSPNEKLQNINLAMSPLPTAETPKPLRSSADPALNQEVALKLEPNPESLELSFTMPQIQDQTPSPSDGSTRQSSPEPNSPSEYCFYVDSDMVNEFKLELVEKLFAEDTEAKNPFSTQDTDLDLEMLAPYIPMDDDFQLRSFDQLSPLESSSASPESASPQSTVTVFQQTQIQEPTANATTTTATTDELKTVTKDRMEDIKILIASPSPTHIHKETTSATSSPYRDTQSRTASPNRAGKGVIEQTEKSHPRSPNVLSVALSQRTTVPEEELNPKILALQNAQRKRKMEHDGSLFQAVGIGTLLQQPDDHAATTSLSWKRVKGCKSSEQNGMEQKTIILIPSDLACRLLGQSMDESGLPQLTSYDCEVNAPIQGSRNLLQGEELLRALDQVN

As for `O=Cc1ccc(Cl)c([N+](=O)[O-])c1`, the AC50 in assay [1] is 47.7 µM (active); in assay [3] it was 129 µM (active); in assay [6], 134 µM (active); in assay [7], 145 µM (active); in [8], 128 µM (active); in assay [10], 165 µM (active). The AC50 in [11] was 63.7 µM (active); in [13] it was 149 µM (active); in assay [15], 134 µM (active); in [16] it was 142 µM (active); in [17], 142 µM (active). Besides, the molecule was classed as inactive in [2], in assay [4], in assay [5], in [9], in assay [12] and in assay [14]. For the same molecule, in [18], the outcome was inactive.
As for `N#Cc1ccc(CC(=NNC(=O)Nc2ccc(OC(F)(F)F)cc2)c2cccc(C(F)(F)F)c2)cc1`, the result in [1], in [2], in [3], in assay [4], in assay [5] and in [6] was inactive. Further, the molecule was called inactive in assay [7], in assay [8], in assay [9], in [10], in assay [11] and in assay [12]. In addition, the outcome in assay [13], in assay [19], in assay [14], in assay [20], in assay [15] and in [16] was inactive. Moreover, the molecule was called inactive in [17] and in [18].
Consider `NCCOCCO`, for which the outcome in [1], in assay [2], in assay [3], in assay [4], in assay [5] and in [6] was inactive. In addition, the result in assay [7], in assay [8], in assay [9], in assay [10], in assay [11] and in assay [13] was inactive. Besides, the outcome in [14], in assay [15], in [16] and in assay [17] was inactive. The half-maximal activity concentration (AC50) in assay [20] was 30.2 µM (active).
As for `CC(C)(N)CO`, the outcome in [1], in [2], in [3], in assay [4], in [5] and in assay [6] was inactive. Also, the result in [7], in assay [8], in [9], in assay [10], in [11] and in [13] was inactive. The result in [14], in assay [15], in assay [16], in [17] and in assay [18] was inactive.

What is called AC50 is the concentration at which the activity in the assay is half-maximal.
